FLuc counter: qHTS profiling assay for firefly luciferase inhibitor/activator using purifed enzyme and Km concentrations of substrates (counterscreen for miR-21 project) | Luciferin 4-monooxygenase (Photinus pyralis), P08659 | purified FLuc, Km substrates, luminescence inhibition | Potency, µM (top dose mostly 57.5 µM), most hits filed as inhibitors | 360,000 tested, 6.9% active | AID 588342, 2011; also: nearly all actives have a fitted effect of over 55% in size
Target sequence (P08659 whole entry, looked up): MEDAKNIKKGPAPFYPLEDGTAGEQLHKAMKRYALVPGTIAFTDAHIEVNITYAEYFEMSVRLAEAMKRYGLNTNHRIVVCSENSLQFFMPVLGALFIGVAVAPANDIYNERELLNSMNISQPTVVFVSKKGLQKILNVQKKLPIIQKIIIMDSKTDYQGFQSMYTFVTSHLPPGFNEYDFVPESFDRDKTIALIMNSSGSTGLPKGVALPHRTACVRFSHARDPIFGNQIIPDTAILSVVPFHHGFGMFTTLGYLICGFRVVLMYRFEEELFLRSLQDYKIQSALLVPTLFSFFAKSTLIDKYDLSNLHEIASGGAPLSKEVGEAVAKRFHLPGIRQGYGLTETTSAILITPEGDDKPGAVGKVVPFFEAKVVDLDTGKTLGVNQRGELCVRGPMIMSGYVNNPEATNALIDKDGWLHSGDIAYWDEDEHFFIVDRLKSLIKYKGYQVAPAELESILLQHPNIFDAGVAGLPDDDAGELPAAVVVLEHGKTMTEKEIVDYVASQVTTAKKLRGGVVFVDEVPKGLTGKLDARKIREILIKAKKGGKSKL
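Biochemical qHTS of compounds, final roughly 60 µM downward over six points, against 10 nM purified firefly luciferase using Km concentrations of substrates (10 uM D-luciferin, 10 uM ATP) in Tris acetate pH 7.5 buffer; luminescence output.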
Rab9 promoter act: qHTS Assay for Rab9 Promoter Activators; Huh7 Rab9 promoter-luciferase reporter, luminescence, 24 h; Potency, µM (top dose mostly 9.22 µM), hits mostly activators; 320,000 tested, 2.8% active; AID 485297, 2010; also: nearly all actives have a fitted effect of over 60% in size
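Measured in stably transfected Huh7 cells bearing a Rab9 promoter–luciferase construct: 24 h compound treatment at 37 °C, followed by luminescence detection.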
NPC1 promoter act: qHTS Assay for NPC1 Promoter Activators; Huh7 NPC1 promoter luciferase reporter, 24 h; Potency, µM (series often up to 9.22 µM), usual class: activators; 320,000 tested, 2.4% active; AID 485313, 2010; also: nearly all actives have a fitted effect of over 60% in size
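Luminescence read-out of NPC1 promoter-driven luciferase in stably transfected Huh7 cells; compounds delivered in DMSO and left 24 h at 37C, 5% CO2, qHTS titration format.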
ELG1 genotoxic: qHTS screen for small molecules that induce genotoxicity in human embryonic kidney (HEK293T) cells expressing luciferase-tagged ELG1; HEK293T ELG1-luciferase reporter, luminescence, 16 h; Potency, µM (highest dose often 46 µM), actives largely listed as activators; 330,000 tested, 1.3% active; also: nearly all actives have a fitted effect of over 60% in size
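Step 1: seed 2,000 HEK293T ELG1-luciferase cells per well. Step 2: add compound or DMSO, incubate 16 hr at 37 °C. Step 3: ONE-Glo, 30 min at room temperature, read luminescence.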
SMN2 splice enh: qHTS Assay for Enhancers of SMN2 Splice Variant Expression; HEK293 SMN2-luciferase splicing reporter, luminescence, 30-36 h; Potency, µM (titrated, usually from 46.1 µM), actives largely listed as activators; 210,000 tested, 2.8% active; AID 1458, 2008; also: nearly all actives have a fitted effect of over 55% in size
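HEK293 cells carry an SMN2 […]–luciferase reporter in which exon 7 inclusion puts luciferase in frame. Cells were plated 10-12 h before compound addition, then incubated 30-36 h at 37C. ONE-Glo luminescence was read; sodium butyrate at 4.5 mM final served as control.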
Each line names hits and unclear results; the compound was inactive in the other large screens. Most compounds without a hit are left out; they make up all but 7.5% or so of the library. Calls follow the shape of the dose curve; as a rule, active = well fitted curve in the direction sought with a large enough effect; inconclusive = small, poorly fitted or top-dose-only effect, or another doubt; inactive = no such curve, though single readings can be large; an effect the other way counts as inactive or inconclusive.

CN(C)c1ccc(/C=N/NC(=O)c2ccccc2O)o1	FLuc counter 21µM
COc1ccc(-c2nnc(-c3ccccc3)o2)cc1OC	FLuc counter 8.5µM, Rab9 promoter act 1.8µM, NPC1 promoter act 2.2µM, ELG1 genotoxic inconclusive (no result: SMN2 splice enh)
Cc1cc(C(=O)N/N=C/c2ccco2)n[nH]1	none
Cc1ccc2nc(C)c(C(=O)N/N=C/c3ccccc3[N+](=O)[O-])cc2c1	FLuc counter 6.7µM
Cc1noc(C)c1CSCC(=O)N(C)CC(=O)Nc1ccccc1C(F)(F)F	none (no result: SMN2 splice enh)
CCCCN1CCc2c([nH]c3ccccc23)C1=O	Rab9 promoter act 2.51µM, NPC1 promoter act inconclusive, ELG1 genotoxic inconclusive, SMN2 splice enh inconclusive
COc1ccc(-n2c(=S)[nH]c3sc(-c4ccccc4)cc3c2=O)c(OC)c1	FLuc counter 27µM (no result: SMN2 splice enh)
Cc1cccc2nc(=S)n(C(=O)c3ccco3)n12	FLuc counter 1.1µM, Rab9 promoter act 1.3µM, NPC1 promoter act inconclusive, ELG1 genotoxic inconclusive
O=C(OCC(=O)N1CCCCC1)c1c[nH]c2ccccc12	FLuc counter 17µM, Rab9 promoter act inconclusive, ELG1 genotoxic inconclusive (no result: SMN2 splice enh)
O=C(COC(=O)CNS(=O)(=O)c1ccc(F)c(F)c1F)NC1CC1	none (no result: SMN2 splice enh)
CCn1cnc2cc(NCc3ccncc3)ccc21	none (no result: SMN2 splice enh)
COc1ccc(/C=C/C2=NNC(=O)CC2)cc1	FLuc counter inconclusive, Rab9 promoter act 2.8µM, ELG1 genotoxic inconclusive, SMN2 splice enh 16µM
N#C/C(=C\c1c[nH]c2ccccc12)C(=O)NC1CCCC1	FLuc counter 15.1µM (no result: SMN2 splice enh)
CCOc1ccc(CCNC(=O)c2ccc(CS(=O)Cc3ccccc3Cl)o2)cc1 (stereo not given)	FLuc counter 24µM (no result: SMN2 splice enh)
O=S(=O)(c1cnc(Cl)c(Cl)c1)N1CCN(c2ncccn2)CC1	none (no result: SMN2 splice enh)
COc1ccc(OCC(=O)Nc2ccc3c(c2)OCO3)cc1	FLuc counter inconclusive (no result: SMN2 splice enh)
CCOc1ccc(NC(=O)Nc2cnccn2)cc1	FLuc counter inconclusive, Rab9 promoter act inconclusive, SMN2 splice enh inconclusive
COc1ccc(CCN(C)Cc2ccc(C(=O)Nc3ccccc3)cc2)cc1OC	none (no result: SMN2 splice enh)
COc1ccc(/C=N/Nc2cn[nH]c(=O)c2Cl)cc1	FLuc counter inconclusive, ELG1 genotoxic 21µM, SMN2 splice enh inconclusive
CC(C)Sc1nc(SCC(=O)O)c2c3c(sc2n1)COC(C)(C)C3	FLuc counter 13.5µM, Rab9 promoter act inconclusive, NPC1 promoter act inconclusive, ELG1 genotoxic inconclusive (no result: SMN2 splice enh)
O=C(NC(=S)NCC1CCCO1)c1ccc(Cl)cc1Cl (stereo not given)	none
CCCn1c(CCC(=O)Nc2cc(C(=O)OC)cc(C(=O)OC)c2)nc2cccnc21	none (no result: Rab9 promoter act, NPC1 promoter act, ELG1 genotoxic)
Cc1ccc2nc(C)c(C(=O)N/N=C/c3ccco3)cc2c1	FLuc counter inconclusive
CC(=O)C1=C(C)Nc2ncnn2C1c1ccc(Br)cc1 (stereo not given)	none (no result: SMN2 splice enh)
COc1cccc(NC(=O)NCc2c(-c3ccccc3)noc2C)c1	none (no result: SMN2 splice enh)
COc1cc2c(C#N)c(N3CCc4ccccc4C3)nc(N)c2c(N)n1	FLuc counter 21µM
Cc1ccc(-n2nnnc2SCC(=O)NC(=O)Nc2ccc3c(c2)OCCO3)cc1	FLuc counter 21µM, Rab9 promoter act inconclusive
Cc1nn(-c2nnc(NC3CCCCC3)nn2)c(C)c1Br	FLuc counter 4.3µM, Rab9 promoter act 2.2µM, NPC1 promoter act 2.2µM, ELG1 genotoxic 18µM, SMN2 splice enh 13µM
CC(NC(=O)c1sc2ccccc2c1Cl)C1CCCO1 (stereo not given)	FLuc counter 9.5µM, Rab9 promoter act inconclusive, NPC1 promoter act inconclusive, ELG1 genotoxic inconclusive, SMN2 splice enh 11µM
COC(=O)c1ccc(-c2cc3onc(-c4ccccc4)c3c(=O)n2C)cc1	FLuc counter 4.3µM, NPC1 promoter act inconclusive, ELG1 genotoxic inconclusive (no result: SMN2 splice enh)
CN1C=CC=C/C1=C1/N=C(c2ccccc2)OC1=O	FLuc counter inconclusive, Rab9 promoter act 3.2µM, NPC1 promoter act inconclusive, SMN2 splice enh inconclusive
COc1cc(/C=N/NC(=O)c2cc3c(ccc4ccccc43)o2)cc(OC)c1O	FLuc counter 4.8µM (no result: SMN2 splice enh)

Assay outcomes: PubChem, National Center for Advancing Translational Sciences (NCATS)
